High-throughput results as filed in PubChem BioAssay.
Most compounds without a hit are left out; they make up all but 2.3% or so of the library.
H9c2 TAG inh – inhibitors of triacylglycerol accumulation | H9c2 cells, Nile Red lipid (TAG) fluorescence; cells loaded with 200 µM oleic acid | inhibition, % at 12.5 µM | hit rate 0.66% among 230,000;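 active = pattern-corrected inhibition of lipid staining of at least 50% with the nuclear-stain viability signal not falling by more than 50%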;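 also: 0% = DMSO wells and 100% = triacsin C control wells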
FAS-TE inh – blocks the thioesterase domain of human fatty acid synthase; recombinant FAS-TE, OMFH fluorogenic substrate, fluorescence endpoint; inhibition, % at 15 µM; hit rate 0.67% among 360,000; AID 602261; P49327;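 active = compounds whose normalised, plate-corrected inhibition of enzyme fluorescence in the single-dose primary screen is 50% or more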;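 also: 0% = DMSO with enzyme and 100% = substrate without enzyme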
Target sequence (P49327 whole entry, looked up, the tested form may be a part): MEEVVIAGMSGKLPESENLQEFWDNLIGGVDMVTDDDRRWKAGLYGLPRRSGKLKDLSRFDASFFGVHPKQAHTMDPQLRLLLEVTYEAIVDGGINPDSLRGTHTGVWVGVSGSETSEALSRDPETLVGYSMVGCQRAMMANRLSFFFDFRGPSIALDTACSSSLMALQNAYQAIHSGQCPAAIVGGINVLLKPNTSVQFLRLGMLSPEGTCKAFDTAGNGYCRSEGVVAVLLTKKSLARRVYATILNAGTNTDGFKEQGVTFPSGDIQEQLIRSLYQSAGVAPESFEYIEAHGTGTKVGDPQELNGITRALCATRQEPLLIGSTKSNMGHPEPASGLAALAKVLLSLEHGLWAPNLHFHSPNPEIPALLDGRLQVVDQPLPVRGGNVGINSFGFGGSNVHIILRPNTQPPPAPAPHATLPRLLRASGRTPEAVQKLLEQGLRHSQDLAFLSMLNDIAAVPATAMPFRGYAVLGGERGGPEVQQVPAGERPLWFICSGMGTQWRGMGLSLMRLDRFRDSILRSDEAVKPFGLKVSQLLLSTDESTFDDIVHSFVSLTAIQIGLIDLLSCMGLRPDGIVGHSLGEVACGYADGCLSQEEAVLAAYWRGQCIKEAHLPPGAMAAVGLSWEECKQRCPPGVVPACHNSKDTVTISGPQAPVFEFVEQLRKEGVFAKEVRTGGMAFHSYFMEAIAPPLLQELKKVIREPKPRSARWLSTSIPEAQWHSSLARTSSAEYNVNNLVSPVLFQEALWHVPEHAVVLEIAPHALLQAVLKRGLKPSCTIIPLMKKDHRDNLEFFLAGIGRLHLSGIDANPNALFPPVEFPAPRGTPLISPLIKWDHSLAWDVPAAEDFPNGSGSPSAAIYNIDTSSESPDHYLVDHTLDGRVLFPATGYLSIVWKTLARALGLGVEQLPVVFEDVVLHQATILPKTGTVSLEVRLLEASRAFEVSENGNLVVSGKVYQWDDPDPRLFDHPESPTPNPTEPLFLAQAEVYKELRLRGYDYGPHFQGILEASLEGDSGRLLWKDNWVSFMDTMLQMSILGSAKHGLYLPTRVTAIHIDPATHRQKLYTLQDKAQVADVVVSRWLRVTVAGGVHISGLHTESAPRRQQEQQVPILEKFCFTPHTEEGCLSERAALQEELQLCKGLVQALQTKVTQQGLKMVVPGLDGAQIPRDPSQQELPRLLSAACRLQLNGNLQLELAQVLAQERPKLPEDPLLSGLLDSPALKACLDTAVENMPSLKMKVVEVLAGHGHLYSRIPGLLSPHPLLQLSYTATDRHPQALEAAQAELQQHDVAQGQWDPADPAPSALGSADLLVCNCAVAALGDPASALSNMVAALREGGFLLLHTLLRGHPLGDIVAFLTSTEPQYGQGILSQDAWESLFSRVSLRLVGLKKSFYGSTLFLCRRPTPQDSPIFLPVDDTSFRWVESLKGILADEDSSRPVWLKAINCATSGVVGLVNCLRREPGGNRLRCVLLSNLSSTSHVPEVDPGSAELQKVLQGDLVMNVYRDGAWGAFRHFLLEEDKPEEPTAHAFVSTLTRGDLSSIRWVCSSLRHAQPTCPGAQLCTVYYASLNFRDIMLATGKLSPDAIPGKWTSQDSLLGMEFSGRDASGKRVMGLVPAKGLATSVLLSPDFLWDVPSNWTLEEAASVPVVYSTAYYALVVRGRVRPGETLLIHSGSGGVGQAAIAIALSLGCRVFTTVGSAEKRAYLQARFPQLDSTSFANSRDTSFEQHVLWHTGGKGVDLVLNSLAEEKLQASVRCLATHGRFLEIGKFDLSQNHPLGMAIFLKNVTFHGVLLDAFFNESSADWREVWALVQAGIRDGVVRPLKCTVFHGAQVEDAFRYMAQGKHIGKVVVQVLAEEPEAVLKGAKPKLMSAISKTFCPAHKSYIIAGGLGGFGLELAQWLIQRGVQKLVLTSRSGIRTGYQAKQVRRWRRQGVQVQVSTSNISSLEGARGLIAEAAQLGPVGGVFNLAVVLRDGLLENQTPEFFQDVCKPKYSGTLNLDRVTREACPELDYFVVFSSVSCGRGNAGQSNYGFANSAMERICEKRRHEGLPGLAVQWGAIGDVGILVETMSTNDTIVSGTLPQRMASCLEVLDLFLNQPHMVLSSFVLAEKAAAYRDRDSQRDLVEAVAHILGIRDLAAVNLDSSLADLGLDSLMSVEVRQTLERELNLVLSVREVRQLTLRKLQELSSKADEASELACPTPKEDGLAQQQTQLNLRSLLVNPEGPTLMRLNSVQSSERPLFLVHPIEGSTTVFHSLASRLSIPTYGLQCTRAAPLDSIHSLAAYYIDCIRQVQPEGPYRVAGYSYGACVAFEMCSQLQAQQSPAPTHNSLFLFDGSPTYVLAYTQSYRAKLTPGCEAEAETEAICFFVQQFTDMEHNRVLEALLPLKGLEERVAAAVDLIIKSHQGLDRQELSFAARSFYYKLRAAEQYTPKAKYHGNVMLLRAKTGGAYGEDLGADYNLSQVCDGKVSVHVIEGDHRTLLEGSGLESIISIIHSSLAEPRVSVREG
H9c2 protect – protects H9c2 cardiomyocytes from peroxide injury; protection from H2O2 cell death, % at 20 µM; hit rate 0.63% among 360,000; H2O2 injury protection, ATPLite, 2 h;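 active = compounds giving at least 50% protection of heart cells from peroxide-induced death in the single-dose screen, raw or plate-pattern-corrected value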;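 also: 0% = DMSO wells with peroxide and 100% = DMSO wells without peroxide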
aDG glyco up – alpha-DG glycosylation activation | hit rate 0.22% among 360,000 | activation, % at 10 µM | Pro5-aDG cells, alpha-DG glycosylation AlphaScreen (IIH6); 0% Pro5, 100% B10-LARGE cell signal;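 active = activation of at least 8% versus controls, or a plate z-score of at least 8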;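 also: Pro5 are CHO cells carrying HIG-tagged alpha-DG that lacks glycosylation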
beta cell repl – MIN6 beta-cell proliferation induction; MIN6 cells proliferation, ATPlite luminescence, 48 h; cells starved in 0.2% serum; 100% = growth in 10% serum; proliferation, % at 10 µM; hit rate 0.29% among 330,000; AID 2380;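 active = compounds whose signal lies at least 3.5 SD above the mean of all wells on their plate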;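 also: 0% = DMSO-treated cells in low-serum medium and 100% = 10% serum control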
Calpain2 inh – calpain II (pig) inhibition | hit rate 0.37% among 220,000 | inhibition, % at 16 µM | purified calpain II, fluorogenic peptide substrate, 30 min | AID 1236;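 active = inhibition above about 50%, limit read from the data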
* hit, by the source's call; . = no result shown.

SMILES | H9c2 TAG inh | FAS-TE inh | H9c2 protect | aDG glyco up | beta cell repl | Calpain2 inh
C[C@@]12C(=O)Nc3ccc(Cl)cc3C(=O)N1[C@H]1c3ccccc3OC[C@@H]1[C@@H]2c1ccccc1 | 15 | 83* | -1 | 0 | -8 | .
C[C@H](NC(=O)c1nc[nH]c1C(=O)NC(c1ccccc1)c1ccccc1)C(=O)OC(C)(C)C | -17 | 26 | 43 | 0 | -8 | 16
O=C(Cc1cccc(NC(=O)C2CCN(C(=O)C3CCCCC3)CC2)c1)Nc1cccc(C(=O)N2CCCC2)c1 | 16 | -7 | 2 | 0 | -1 | .
Cc1cc2nc(C(C)(C)C)c(Cc3ccccc3C(F)(F)F)n2c(C)c1Br | . | 19 | . | 0 | . | .
COc1ccc2[nH]c(=O)c(CN(Cc3cccs3)S(=O)(=O)c3c(C)ccc4nsnc34)cc2c1 | 27 | 19 | 69* | 0 | -4 | -31
Cc1ccnc(Nc2nc(-c3ccc(O)c(O)c3)cs2)c1 | 23 | 6 | 60* | 0 | -5 | .
O=C(COC(=O)C1CCN(c2ccc(C(F)(F)F)cn2)CC1)Nc1ncc(Cl)cc1Cl | -2 | 23 | -6 | 0 | 0 | .
Cn1c(=O)[nH]c(=O)c2[nH]c(CN3CCN(Cc4ccccc4)CC3)nc21 | 4 | -9 | 17 | 0 | 2 | -8
C[C@H](CO)N1C[C@H](C)[C@H](CN(C)S(=O)(=O)c2ccc(-n3cccn3)cc2)OCc2cnnn2CCCC1=O | 7 | -8 | 3 | 0 | . | .
O=C(C1CCCO1)N1CCN(S(=O)(=O)c2cc(C(F)(F)F)ccc2Cl)CC1 (centres undefined) | 5 | -4 | -3 | 0 | -4 | .
COC(=O)Cn1c(=NC(=O)c2cc(-c3cccs3)nc3ccccc23)sc2cc(S(N)(=O)=O)ccc21 | . | 20 | 66* | 0 | 0 | -112
O=C(Nc1cccc(-c2nnc(-c3ccco3)o2)c1)c1ccccc1 | . | 7 | 17 | 0 | 5 | 79*
CN(C(=O)c1cccc(NC(=O)Cc2cccc(NC(=O)C3CCN(S(=O)(=O)c4cccc([N+](=O)[O-])c4)CC3)c2)c1)C1CC1 | 6 | 8 | 4 | 0 | . | .
CCc1ccc(C(=O)OCC(=O)c2c(N)n(CC(C)C)c(=O)n(C)c2=O)cc1 | -24 | 11 | -18 | 7 | -3 | 82*
COCCCNC(=O)C[C@H]1C[C@H](C(=O)N2CCCCC2)[C@@]2(CCc3ccccc3)c3[nH]c4ccc(Cl)cc4c3CCN2C1=O | 27 | 36 | -7 | 0 | . | .
CCn1c(NC(=O)/C=C/c2ccc(F)cc2)nc2ccccc21 | . | 10 | 74* | 0 | -4 | .
CC(C)(C)N=Cc1c(O)ccc2oc3c(c12)CCCC3 | . | -5 | 73* | 0 | -7 | .
CC(=O)c1c(C)[nH]c(C(=O)OCc2cccc(Cl)c2)c1C | -28 | 18 | -27 | 0 | 0 | 54*
CCOc1ccccc1NC(=O)C1CCCN(S(=O)(=O)c2ccc3c(c2)CCCN3C(C)=O)C1 (centres undefined) | -7 | -1 | -11 | 0 | . | .
O=[N+]([O-])c1ccc(N/N=C/c2c[nH]c3ccccc23)cc1 | -37 | 24 | -20 | 2 | -4 | 12
O=C(c1cccnc1)c1ncc(C(F)(F)F)cc1Cl | . | -3 | -2 | 0 | -3 | .
O=C(COC(=O)c1cc(Cl)ccc1[N+](=O)[O-])NCc1ccc(Cl)cc1Cl | . | 29 | -1 | 0 | -3 | 57*
CCOC(=O)c1c(C)[nH]c(C(=O)COc2ccc3ccc(=O)oc3c2)c1C | -2 | -7 | 52* | 0 | -3 | .
CCOc1cc(/C=C2\SC(=S)N(N3CCOCC3)C2=O)ccc1O | 6 | -2 | -12 | 0 | 0 | -7
c1ccc(-c2cn(-c3ccccc3)c3ncnc(N4CCCCC4)c23)cc1 | 1 | 26 | 5 | 2 | -6 | 53*
SMILES | H9c2 TAG inh | FAS-TE inh | H9c2 protect | aDG glyco up | beta cell repl | Calpain2 inh
CCC(Oc1ccccc1)C(=O)Nc1ccccc1C(=O)N1CCCCC1 (centres undefined) | 4 | 0 | 50* | 0 | 7 | .
CC(C)COP(=O)(OCC(C)C)C(Nc1ccccc1)c1ccc2c(c1)OCO2 (centres undefined) | -2 | 18 | 67* | 0 | -4 | 51*
Cc1cccc(Nc2nc(N)nc(CCl)n2)c1C | 80* | -1 | 4 | 0 | -2 | -9
O=C(Nc1nc(-c2ccccn2)cs1)c1cccc(-n2cnnn2)c1 | 73* | 5 | 68* | 0 | -5 | 7
COC(=O)c1ccccc1S(=O)(=O)N(Cc1ccco1)Cc1cc2cc(OC)ccc2[nH]c1=O | . | 4 | 59* | 0 | 3 | -18
Cc1ccc(-n2c(C)c(C)c3c(NCCN(C)C)ncnc32)cc1 | . | -5 | 5 | 0 | -2 | .
CC(C)Cn1c(N)c(C(=O)COC(=O)c2ccc(F)cc2)c(=O)n(C)c1=O | 3 | 6 | -8 | 2 | -1 | 53*
Cc1ccc(-c2[nH]ncc2/C=N/n2c(COc3ccccc3)nc3ccccc3c2=O)cc1 | . | -10 | 45 | 0 | -6 | -9
O=c1cc(-c2ccc(O)c(O)c2)oc2cc(O)cc(O)c12 | 0 | -3 | 62* | 0 | 0 | 39
O=c1nc(SCc2ccccc2Cl)nc(-c2ccc(Cl)cc2)[nH]1 | -5 | 4 | -4 | 0 | -4 | 50*
CCCCCCCNC1=CC(=O)CC(c2ccccc2)C1 (centres undefined) | . | 19 | -20 | 1 | -6 | 74*
CCOC(=O)Cc1csc(NC(=O)NC2(C(F)(F)F)Oc3ccccc3O2)n1 | . | 12 | 50* | 0 | -5 | -3
CCC(CC)CN1C(Nc2ccccc2)=NC[C@@H]1C | 1 | -12 | -7 | 0 | 1 | .
Cc1ccc(Nc2nc(N)nc(CCl)n2)c(C)c1 | 80* | -8 | 7 | 0 | -3 | 7
Cc1ccc(NC(=O)c2ccc(N/N=C/c3cccc(O)c3)c([N+](=O)[O-])c2)cc1 | 60* | 0 | 6 | 0 | -5 | 30
Cc1ccc(-c2nn3c(-c4ccco4)nnc3c3ccccc23)cc1S(=O)(=O)NCC1CCCO1 (centres undefined) | 38 | 0 | 55* | 0 | -2 | -72
COc1ccc2c(c1)[C@H]1[C@H](CO2)[C@H](c2ccccc2)[C@]2(C)C(=O)N(Cc3ccc(C)cc3)CC(=O)N12 | 15 | 63* | 3 | 0 | -4 | .
O=C(Nc1ccc(Cl)cc1C(=O)NCCN1CCOCC1)c1ccc(Cl)cc1Cl | 7 | 0 | 1 | 0 | -3 | -3
COc1cc(-c2cc(C(=O)Nc3ccccc3N3CCOCC3)c3ccccc3n2)cc(OC)c1OC | . | 26 | 89* | -1 | -3 | -28
CCOC(=O)NC1CCc2cc(OC)c(OC)c(OC)c2-c2ccc(SC)c(=O)cc21 (centres undefined) | 35 | -5 | 3 | 0 | . | .
COCCn1c(=NC(=O)c2nc3ccccc3s2)sc2cc(S(C)(=O)=O)ccc21 | . | 3 | 58* | 0 | 0 | -59
CNC(=S)N(Cc1ccco1)Cc1cc2cc(OC)ccc2[nH]c1=O | 2 | -5 | 2 | 0 | -3 | -98
CC(=O)Nc1cccc(-c2ccnc3c2CC(C(=O)NCc2cccc(Cl)c2)O3)c1 (centres undefined) | -1 | -1 | -1 | 0 | . | .
CCOc1cc(N2CCOCC2)c(OCC)cc1NC(=O)Cn1[nH]c(=O)c2ccccc2c1=O | 42 | -4 | 79* | 0 | 2 | -101
